Results on 13 compounds are retold here after the supplement of paper PMC10646978.

± gives the standard deviation.

What all share (conditions): modulator concentration 10 µM
The test system of assay [1] is RAW-Dual (murine macrophage reporter line). Put plainly: NF-kB reporter (SEAP) activity fold change vs agonist alone; higher = enhanced NF-kB activity. In a few lines:
(§1)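 Compound reached 10 μM final in each well by pin transfer, onto RAW-Dual murine macrophage reporter cells seeded at 50 000 per well in 384-well plates. After 1 hour at 37 °C, the cells were stimulated overnight with a PRR agonist. SEAP in the supernatant was read with QUANTI-Blue at 620 nm absorbance for NF-κB, and Lucia luciferase was read with QUANTI-Luc luminescence for IRF. Each signal was turned into fold change against the mean agonist-only control on the same plate, and two replicate plates were averaged with propagated errors.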

Assay [2] shares this test system. Put plainly: IRF reporter (Lucia luciferase) activity fold change vs agonist alone; higher = enhanced IRF activity. In a few lines:
as §1

The test system is the same in assay [3]. Nature of the assay: viability score (confluency relative to resting cells, overnight) (fraction); higher = more viable, active = viable (0.7 or more). In outline: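 RAW-Dual macrophages in 384-well plates were treated overnight with compound at 10 μM final. IncuCyte imaging recorded confluency, and IncuCyte software built two confluency masks across every imaged well. The viability score expresses confluency relative to resting cells and was judged against a cutoff, which a compound met only if both masks exceeded 70% of resting cells.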

The mark [4] stands for this setting: agonist: CpG ODN 1826 0.5 ug/mL.

For the compound `COc1ccc(OC)c(-c2csc(NC(=O)C3CC3)n2)c1`, the NF-kB reporter in assay [1] (setting [4]) is 1.11 ± 0.068; in assay [1] (agonist: LPS 0.1 ug/mL) it was 0.972 ± 0.08; in assay [1] (agonist: MPLA […]), 1 ± 0.034. The IRF reporter came to 0.935 ± 0.043 in assay [2] (agonist: 3'3'-cGAMP 10 ug/mL), 1.01 ± 0.061 in assay [2] (agonist: LPS 0.1 ug/mL) and 1.13 ± 0.12 in assay [2] (agonist: MPLA […]). Also, the viability score in assay [3] is 0.994 (active).
With `COC(=O)C1C(c2ccccc2)C(C(=O)Oc2ccc(C(C)=O)cc2)C1c1ccccc1` (stereo unspecified), the results for the NF-kB reporter in assay [1] (setting [4]), in assay [1] (agonist: LPS 0.1 ug/mL) and in assay [1] (agonist: MPLA […]) were 0.895 ± 0.069, 0.939 ± 0.046 and 1.16 ± 0.1, respectively. The IRF reporter in assay [2] (agonist: 3'3'-cGAMP 10 ug/mL) is 0.908 ± 0.06; in assay [2] (agonist: LPS 0.1 ug/mL), 1.17 ± 0.1; in assay [2] (agonist: MPLA […]) it was 1.28 ± 0.15. For the same compound, the viability score in assay [3] is 1.02 (active).
Consider `CN(CC(=O)O)c1nc2ccc(OC(F)(F)F)cc2s1`, for which the values for the NF-kB reporter in assay [1] (setting [4]), in assay [1] (agonist: LPS 0.1 ug/mL) and in assay [1] (agonist: MPLA […]) were 0.821 ± 0.15, 1.03 ± 0.13 and 0.736 ± 0.064, respectively. The IRF reporter in assay [2] (agonist: 3'3'-cGAMP 10 ug/mL) was 0.892 ± 0.048; in assay [2] (agonist: LPS 0.1 ug/mL), 0.941 ± 0.17; in assay [2] (agonist: MPLA […]), 0.952 ± 0.14. In assay [3], the viability score was 1.01 (active).
Turning to `Cc1ccc(=O)n(-c2ccccc2)c1`, the NF-kB reporter in assay [1] (setting [4]) worked out at 0.979 ± 0.079; in assay [1] (agonist: LPS 0.1 ug/mL), 0.981 ± 0.098; in assay [1] (agonist: MPLA […]), 0.968 ± 0.038. Besides, the IRF reporter in assay [2] (agonist: 3'3'-cGAMP 10 ug/mL) turned out to be 0.979 ± 0.077; in assay [2] (agonist: LPS 0.1 ug/mL) it was 0.975 ± 0.13; in assay [2] (agonist: MPLA […]) it was 0.976 ± 0.092. In assay [3], the viability score is 1 (active).
For `O=c1cc2c(nn1CC1CCN(CC3(O)CCOCC3)CC1)CCCC2`, the NF-kB reporter in assay [1] (setting [4]) stood at 1.08 ± 0.1; in assay [1] (agonist: LPS 0.1 ug/mL) it was 0.988 ± 0.099; in assay [1] (agonist: MPLA […]) it was 0.918 ± 0.066. Further, the IRF reporter in assay [2] (agonist: 3'3'-cGAMP 10 ug/mL) is 1.08 ± 0.063; in assay [2] (agonist: LPS 0.1 ug/mL), 1.21 ± 0.075; in assay [2] (agonist: MPLA […]) it was 1.04 ± 0.17. The viability score in assay [3] is 1.01 (active).
Regarding `Cc1nc[nH]c1CN1CCc2c(c3ccccc3n2C)C1=O.Cl`, the NF-kB reporter turned out to be 1.13 ± 0.28 in assay [1] (setting [4]), 1.08 ± 0.12 in assay [1] (agonist: LPS 0.1 ug/mL) and 0.903 ± 0.08 in assay [1] (agonist: MPLA […]). Besides, the IRF reporter in assay [2] (agonist: 3'3'-cGAMP 10 ug/mL) came to 0.903 ± 0.041; in assay [2] (agonist: LPS 0.1 ug/mL), 1.31 ± 0.2; in assay [2] (agonist: MPLA […]), 1.12 ± 0.11. Besides, in assay [3], the viability score is 1 (active).
As to `CC1SC(c2ccccc2)NC1=O` (stereo unspecified), the NF-kB reporter came out at 1.04 ± 0.08 in assay [1] (setting [4]), 1.06 ± 0.065 in assay [1] (agonist: LPS 0.1 ug/mL) and 0.952 ± 0.055 in assay [1] (agonist: MPLA […]). The IRF reporter in assay [2] (agonist: 3'3'-cGAMP 10 ug/mL) was determined as 0.791 ± 0.026; in assay [2] (agonist: LPS 0.1 ug/mL) it was 1.42 ± 0.098; in assay [2] (agonist: MPLA […]), 1.2 ± 0.12. Moreover, in assay [3], the viability score was 0.999 (active).
For `O=C(NCC1(O)CCOc2ccccc21)c1ccccc1C(F)(F)F` (stereo unspecified), the figures for the NF-kB reporter in assay [1] (setting [4]), in assay [1] (agonist: LPS 0.1 ug/mL) and in assay [1] (agonist: MPLA […]) were 1.85 ± 0.095, 1.31 ± 0.24 and 1.95 ± 0.67, respectively. Moreover, the IRF reporter in assay [2] (agonist: 3'3'-cGAMP 10 ug/mL) turned out to be 0.687 ± 0.44; in assay [2] (agonist: LPS 0.1 ug/mL), 0.669 ± 0.34; in assay [2] (agonist: MPLA […]), 0.721 ± 0.084. Moreover, in assay [3], the viability score is 0.574 (inactive).
`O=S(=O)(c1cccc2ccccc12)n1nnc2ccccc21`: the NF-kB reporter in assay [1] (setting [4]) amounted to 1.01 ± 0.092; in assay [1] (agonist: LPS 0.1 ug/mL), 1.03 ± 0.068; in assay [1] (agonist: MPLA […]), 1.05 ± 0.08. The IRF reporter in assay [2] (agonist: 3'3'-cGAMP 10 ug/mL) came to 1.09 ± 0.29; in assay [2] (agonist: LPS 0.1 ug/mL) it was 1.04 ± 0.065; in assay [2] (agonist: MPLA […]) it was 0.995 ± 0.067. In addition, the viability score in assay [3] was 1 (active).
For `CCN(CC)c1ccc(NC(=O)C(C)(C)C)cc1`, the NF-kB reporter turned out to be 0.969 ± 0.075 in assay [1] (setting [4]), 1.02 ± 0.075 in assay [1] (agonist: LPS 0.1 ug/mL) and 0.98 ± 0.12 in assay [1] (agonist: MPLA […]). For the same compound, the IRF reporter in assay [2] (agonist: 3'3'-cGAMP 10 ug/mL) was determined as 0.901 ± 0.074; in assay [2] (agonist: LPS 0.1 ug/mL), 1.22 ± 0.17; in assay [2] (agonist: MPLA […]), 1.36 ± 0.25. The viability score in assay [3] is 1.04 (active).
As to `COC(=O)C1=C(C)NC(C)=C(C(=O)OCCN2CCN(C(c3ccccc3)c3ccccc3)CC2)C1c1cccc([N+](=O)[O-])c1` (stereo unspecified), the NF-kB reporter in assay [1] (setting [4]) stood at 0.231 ± 0.038; in assay [1] (agonist: LPS 0.1 ug/mL), 0.631 ± 0.07; in assay [1] (agonist: MPLA […]) it was 0.89 ± 0.051. For the same compound, the figures for the IRF reporter in assay [2] (agonist: 3'3'-cGAMP 10 ug/mL), in assay [2] (agonist: LPS 0.1 ug/mL) and in assay [2] (agonist: MPLA […]) were 0.138 ± 0.0049, 0.949 ± 0.11 and 1.1 ± 0.11, respectively. In assay [3], the viability score was 0.966 (active).
`C=C(CC)C(=O)c1ccc(OCC(=O)O)c(Cl)c1Cl` [Prestw-259]: the figures for the NF-kB reporter in assay [1] (setting [4]), in assay [1] (agonist: LPS 0.1 ug/mL) and in assay [1] (agonist: MPLA […]) were 0.596 ± 0.14, 0.588 ± 0.077 and 0.722 ± 0.049, respectively. Besides, the figures for the IRF reporter in assay [2] (agonist: 3'3'-cGAMP 10 ug/mL), in assay [2] (agonist: LPS 0.1 ug/mL) and in assay [2] (agonist: MPLA […]) were 0.563 ± 0.02, 1.85 ± 0.21 and 1.53 ± 0.17, respectively. Besides, the viability score in assay [3] is 0.953 (active).
As for `CN(C)CC/C=C1/c2ccccc2Sc2ccc(Cl)cc21`, the NF-kB reporter in assay [1] (setting [4]) was found to be 0.942 ± 0.058; in assay [1] (agonist: LPS 0.1 ug/mL), 1.02 ± 0.085; in assay [1] (agonist: MPLA […]), 1.08 ± 0.078. Moreover, the IRF reporter in assay [2] (agonist: 3'3'-cGAMP 10 ug/mL) turned out to be 0.925 ± 0.043; in assay [2] (agonist: LPS 0.1 ug/mL), 1.08 ± 0.19; in assay [2] (agonist: MPLA […]), 1.23 ± 0.38. Also, in assay [3], the viability score was 1.02 (active).
